G9a inh – G9a (human) methyltransferase inhibition; G9a H3K9 monomethylation, AlphaScreen, 2 h; Potency, µM (series often up to 102 µM), inactives show top-dose activity, negative = inhibition, most hits filed as inhibitors; Q96KQ7; AID 504332; 350,000 tested, 8.8% active; note: % is set by controls: 0 for no effect and ±100 for the full control effect; nearly all actives have a fitted effect of over 75% in size
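G9a (20 nM) was preincubated 15 min with compound, then reacted 2 h at room temperature with 500 nM biotin-H3K9 peptide and 20 µM SAM. Monomethyl-H3K9 detected by AlphaScreen using anti-H3K9me1 antibody.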
JMJD2A Tudor – JMJD2A Tudor domain (human) inhibition; AID 504339; Potency, µM (titrated, usually from 114 µM), inactives show at the top dose activity change, negative = inhibition, most hits filed as inhibitors; AlphaScreen JMJD2A-Tudor / H3K4me3 peptide binding; 390,000 tested, 4.4% active; O75164; note: % is set by controls: 0 for no effect and ±100 for the full control effect; nearly all actives have a fitted effect of over 50% in size
PLK1 PBD inh – inhibitors of human PLK1 polo-box domain binding | Potency, µM, for inactives: max response, negative = inhibition, actives largely listed as inhibitors | P53350 | Plk1 PBD binding of FITC phosphopeptide, fluorescence polarization | AID 720504 | 360,000 tested, 2.8% active; note: series mostly up to about 57 µM; % is set by controls: 0 for no effect and ±100 for the full control effect; nearly all actives have a fitted effect of over 65% in size
BAZ2B inh – blocks human BAZ2B. Q9UIF8. AlphaScreen BAZ2B-H3K14Ac peptide displacement. Potency, µM (highest dose often 114 µM), for the others: at the highest dose activity change, negative = inhibition, actives largely listed as inhibitors. 360,000 tested, 4.4% active. AID 504333; note: % is set by controls: 0 for no effect and ±100 for the full control effect; nearly all actives have a fitted effect of over 60% in size
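AlphaScreen displacement: compounds (up to 110uM) incubated 30 min at room temperature with a preformed 50 nM BAZ2B/50 nM biotinylated H3K14Ac peptide complex in PBS pH 7.4 with Tween-20. Donor and acceptor beads at 10 ug/mL final added, 20 min light-protected before reading.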
HP1b binding inh – HP1-beta chromodomain-methylated histone interaction inhibition | Potency, µM (titrated, usually from 114 µM), for the others: at the top dose activity change, negative = inhibition, most hits filed as inhibitors | 390,000 tested, 0.56% active | AlphaScreen HP1-beta / biotin-H3K9me3 peptide binding; note: nearly all actives have a fitted effect of over 70% in size
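HP1-beta protein (50 nM final) preincubated 30 min at room temperature with biotinylated H3(1-18)K9me3 peptide (50 nM) in PBS pH 7.4, 0.01% Tween-20, then compound added for 30 min. AlphaScreen streptavidin donor/nickel chelate acceptor beads (10 ug/mL final), 30 min dark, luminescence read.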
VDR inhibitor – inhibitors of human vitamin D receptor | Potency, µM, inactives show max response, negative = inhibition, most hits filed as inhibitors | VDR-SRC2-3 peptide fluorescence polarization, 2 h | 400,000 tested, 0.93% active | AID 504847; note: % is set by controls: 0 for no effect and ±100 for the full control effect
Target sequence (P11473 whole entry, looked up): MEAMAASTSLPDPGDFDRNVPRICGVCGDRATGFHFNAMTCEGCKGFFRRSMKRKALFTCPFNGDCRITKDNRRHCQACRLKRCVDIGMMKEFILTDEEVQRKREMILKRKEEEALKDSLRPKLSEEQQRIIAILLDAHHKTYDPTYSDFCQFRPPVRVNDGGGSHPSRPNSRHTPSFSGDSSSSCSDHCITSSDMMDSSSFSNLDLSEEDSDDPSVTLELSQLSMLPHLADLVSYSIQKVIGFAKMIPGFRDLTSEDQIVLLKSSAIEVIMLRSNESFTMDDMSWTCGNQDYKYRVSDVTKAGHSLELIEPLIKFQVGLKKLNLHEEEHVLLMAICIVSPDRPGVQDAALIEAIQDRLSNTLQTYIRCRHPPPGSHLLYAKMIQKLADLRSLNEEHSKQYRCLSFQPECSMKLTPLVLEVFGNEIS
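VDR–SRC2-3 interaction, FP format. Cmpds 23 nl via pintool, brief spin, 2 h ambient incubation.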
* = called active by the depositor; [ ] = dose if it differs, or a comment. In the library only some 11% were active in any assay of this set; here they are far more common. Calls come from the whole dose curve; as a rule, active = well fitted curve in the direction sought with a large enough effect; inconclusive = small, poorly fitted or top-dose-only effect, or another doubt; inactive = no such curve, though single readings can be large; an effect the other way counts as inactive or inconclusive. Potency is the fitted concentration of half-maximal effect.

Screening O=C(NC1(C(F)(F)F)Oc2ccc(Cl)cc2O1)N1CCC2(CC1)OCCO2 (centres undefined) returned G9a inh inconclusive, JMJD2A Tudor 32µM*, PLK1 PBD inh -1%, BAZ2B inh 79µM*, HP1b binding inh -5% and VDR inhibitor 2%.
`CCc1ccc(/C=C(/C#N)C(N)=S)cc1` gave G9a inh 8.9µM*, JMJD2A Tudor -34%, PLK1 PBD inh 7.5µM*, BAZ2B inh inconclusive, HP1b binding inh inconclusive and VDR inhibitor inconclusive.
COC(=O)N(c1ccccc1)P1(=S)OCCO1 was read as G9a inh 46%[59 µM], JMJD2A Tudor inconclusive, PLK1 PBD inh 12µM*, BAZ2B inh 55%, HP1b binding inh -22% and VDR inhibitor inconclusive.
For O=C(NC(=S)N1CC1)c1ccccc1 the results were PLK1 PBD inh -10%.
CCN(CC)/[N+]([O-])=N/O was read as G9a inh -37%[2.33 µM] and VDR inhibitor 7%.
`N#Cc1cc2c(nc1SCC(=O)Nc1ccc(OC(F)(F)F)cc1)C1CCN2CC1` gave G9a inh -4%[59 µM], JMJD2A Tudor 0%, BAZ2B inh -4%, HP1b binding inh 29% and VDR inhibitor -7%.
CN1CCCN(C(=O)COc2ccccc2)CC1 was read as JMJD2A Tudor 12%, PLK1 PBD inh 3%, BAZ2B inh -2%, HP1b binding inh 31% and VDR inhibitor 9%.
Screening CCc1n[nH]c(CCN)n1 returned G9a inh 56µM*, JMJD2A Tudor inconclusive, PLK1 PBD inh -13%, BAZ2B inh -13%, HP1b binding inh 10% and VDR inhibitor 0%.
Screening CC1CCCC(C)N1C(=O)CSc1nnc(NC(=O)c2cccs2)s1 (centres undefined) returned G9a inh 50µM*, JMJD2A Tudor -5%[57.1 µM], PLK1 PBD inh inconclusive, BAZ2B inh -6%, HP1b binding inh 38% and VDR inhibitor 7%.
`Oc1cc[c]([Hg][Cl])cc1` gave G9a inh inconclusive and VDR inhibitor 4µM*.
Screening COC1C(OC(=O)c2ccc(C)[nH]2)C(O)C(Oc2ccc3c(O)c(NC(=O)c4ccc(O)c(CC=C(C)C)c4)c(=O)oc3c2Cl)OC1(C)C (centres undefined) returned JMJD2A Tudor 50µM*, PLK1 PBD inh -6%, BAZ2B inh inconclusive, HP1b binding inh inconclusive and VDR inhibitor 10%.
`Cc1ccc(N2C(=O)NC(=O)/C(=C/c3cnn(-c4ccc(C)cc4)c3)C2=O)cc1` gave G9a inh 3.5µM*, JMJD2A Tudor -8%, PLK1 PBD inh 1.2µM*, BAZ2B inh 2%, HP1b binding inh 46% and VDR inhibitor inconclusive.
Screening CC1=CC(=C2C(=O)NC(=O)NC2=O)C=C(C(F)(F)F)N1Cc1ccccc1 returned JMJD2A Tudor -12%, PLK1 PBD inh -18%, BAZ2B inh -13%, HP1b binding inh 33% and VDR inhibitor -7%.
`O=C(NC(=S)Nc1ccccc1N1CCCC1)c1ccccc1Br` gave G9a inh 10µM* and BAZ2B inh 11µM*.
Screening CNS(=O)(=O)c1ccc(N=Cc2c(O)n(-c3cccc(C)c3)c(=O)[nH]c2=O)cc1 returned G9a inh inconclusive, JMJD2A Tudor -20%, PLK1 PBD inh inconclusive, BAZ2B inh -3%, HP1b binding inh -12% and VDR inhibitor inconclusive.
For CP(=O)(O)C1=CCNCC1 the results were G9a inh 19%[59 µM] and VDR inhibitor 6%.
`O=C1CS[C@@H](c2ccccc2Cl)c2cc(Cl)ccc2N1` gave VDR inhibitor -8%.

Screening data (PubChem)
